Data: the supplement of paper PMC10646978
± gives the standard deviation.

Experiments:
Conditions in all cases: modulator concentration 10 µM
[1] = test system: RAW-Dual (murine macrophage reporter line); assay: NF-kB reporter (SEAP) activity fold change vs agonist alone; higher = enhanced NF-kB activity
Summary of the method: (§1)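 Compound reached 10 μM final in each well by pin transfer, onto RAW-Dual murine macrophage reporter cells seeded at 50 000 per well in 384-well plates. After 1 hour at 37 °C, the cells were stimulated overnight with a PRR agonist. SEAP in the supernatant was read with QUANTI-Blue at 620 nm absorbance for NF-κB, and Lucia luciferase was read with QUANTI-Luc luminescence for IRF. Each signal was turned into fold change against the mean agonist-only control on the same plate, and two replicate plates were averaged with propagated errors.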

[2] = test system: RAW-Dual (murine macrophage reporter line); assay: IRF reporter (Lucia luciferase) activity fold change vs agonist alone; higher = enhanced IRF activity
Summary of the method: as §1

[3] = test system: RAW-Dual (murine macrophage reporter line); assay: viability score (confluency relative to resting cells, overnight) (fraction); higher = more viable, active = viable (0.7 or more)
Summary of the method: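 In 384-well plates, RAW-Dual macrophages received compound at a final 10 μM overnight. Two confluency masks were then made with IncuCyte software from IncuCyte images of all imaged wells. The viability score is defined as confluency relative to resting cells. Passing the cutoff required both masks to lie above 70% of resting cells.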

[4] = agonist: CpG ODN 1826 0.5 ug/mL

CCCCCCOc1ccc(N2C(=O)CC(N3CCN(Cc4ccc5c(c4)OCO5)CC3)C2=O)cc1 (centres undefined)
NF-kB reporter [1, 4]: 0.919 ± 0.073 | NF-kB reporter ([1]; agonist: LPS 0.1 ug/mL): 1.07 ± 0.075 | NF-kB reporter ([1]; agonist: MPLA […]): 0.9 ± 0.055 | IRF reporter ([2]; agonist: 3'3'-cGAMP 10 ug/mL): 0.929 ± 0.032 | IRF reporter ([2]; agonist: LPS 0.1 ug/mL): 1.38 ± 0.17 | IRF reporter ([2]; agonist: MPLA […]): 1.32 ± 0.12 | viability score [3]: 0.991 (active)

CC(Cc1ccccc1)NC(=O)C1COc2ccccc2O1 (centres undefined)
NF-kB reporter [1, 4]: 0.662 ± 0.13 | NF-kB reporter ([1]; agonist: LPS 0.1 ug/mL): 1.12 ± 0.09 | NF-kB reporter ([1]; agonist: MPLA […]): 1.13 ± 0.14 | IRF reporter ([2]; agonist: 3'3'-cGAMP 10 ug/mL): 0.979 ± 0.048 | IRF reporter ([2]; agonist: LPS 0.1 ug/mL): 0.965 ± 0.13 | IRF reporter ([2]; agonist: MPLA […]): 1.15 ± 0.12 | viability score [3]: 0.919 (active)

COc1ccc2c3c1O[C@H]1C[C@@H](O)C=C[C@@]31CCN(C)C2 [Prestw-588]
NF-kB reporter [1, 4]: 1.13 ± 0.077 | NF-kB reporter ([1]; agonist: LPS 0.1 ug/mL): 1.07 ± 0.091 | NF-kB reporter ([1]; agonist: MPLA […]): 0.95 ± 0.038 | IRF reporter ([2]; agonist: 3'3'-cGAMP 10 ug/mL): 0.997 ± 0.056 | IRF reporter ([2]; agonist: LPS 0.1 ug/mL): 0.987 ± 0.046 | IRF reporter ([2]; agonist: MPLA […]): 0.923 ± 0.16 | viability score [3]: 0.998 (active)

CCOC(=O)CC(C(=O)OCC)P(=O)(c1ccccc1)c1ccccc1 (centres undefined)
NF-kB reporter [1, 4]: 0.85 ± 0.048 | NF-kB reporter ([1]; agonist: LPS 0.1 ug/mL): 0.943 ± 0.086 | NF-kB reporter ([1]; agonist: MPLA […]): 1.02 ± 0.14 | IRF reporter ([2]; agonist: 3'3'-cGAMP 10 ug/mL): 0.993 ± 0.061 | IRF reporter ([2]; agonist: LPS 0.1 ug/mL): 1.17 ± 0.095 | IRF reporter ([2]; agonist: MPLA […]): 1.15 ± 0.23 | viability score [3]: 1.01 (active)

C(=C\c1ccccc1)/CN1CCN(C(c2ccccc2)c2ccccc2)CC1
NF-kB reporter [1, 4]: 1.14 ± 0.16 | NF-kB reporter ([1]; agonist: LPS 0.1 ug/mL): 0.957 ± 0.37 | NF-kB reporter ([1]; agonist: MPLA […]): 0.989 ± 0.065 | IRF reporter ([2]; agonist: 3'3'-cGAMP 10 ug/mL): 0.828 ± 0.028 | IRF reporter ([2]; agonist: LPS 0.1 ug/mL): 1.23 ± 0.44 | IRF reporter ([2]; agonist: MPLA […]): 1.33 ± 0.1 | viability score [3]: 0.979 (active)

CC(C)Sc1ccc(CC(=O)N2CCC(S(C)(=O)=O)C2)cc1 (centres undefined)
NF-kB reporter [1, 4]: 0.975 ± 0.12 | NF-kB reporter ([1]; agonist: LPS 0.1 ug/mL): 1.12 ± 0.1 | NF-kB reporter ([1]; agonist: MPLA […]): 0.973 ± 0.17 | IRF reporter ([2]; agonist: 3'3'-cGAMP 10 ug/mL): 0.946 ± 0.053 | IRF reporter ([2]; agonist: LPS 0.1 ug/mL): 1.12 ± 0.07 | IRF reporter ([2]; agonist: MPLA […]): 1.29 ± 0.17 | viability score [3]: 0.993 (active)

CCS(=O)(=O)O.COC(=O)c1ccc2c(c1)NC(=O)/C2=C(\Nc1ccc(N(C)C(=O)CN2CCN(C)CC2)cc1)c1ccccc1
NF-kB reporter [1, 4]: 0.115 ± 0.027 | NF-kB reporter ([1]; agonist: LPS 0.1 ug/mL): 0.886 ± 0.044 | NF-kB reporter ([1]; agonist: MPLA […]): 2.23 ± 0.18 | IRF reporter ([2]; agonist: 3'3'-cGAMP 10 ug/mL): 0.036 ± 0.002 | IRF reporter ([2]; agonist: LPS 0.1 ug/mL): 0.177 ± 0.025 | IRF reporter ([2]; agonist: MPLA […]): 0.241 ± 0.028 | viability score [3]: 0.839 (active)

CC(=O)N[C@H]1[C@H]([C@H](O)[C@H](O)CO)OC(C(=O)O)=C[C@@H]1NC(=N)N
NF-kB reporter [1, 4]: 1.12 ± 0.27 | NF-kB reporter ([1]; agonist: LPS 0.1 ug/mL): 0.945 ± 0.12 | NF-kB reporter ([1]; agonist: MPLA […]): 1.02 ± 0.066 | IRF reporter ([2]; agonist: 3'3'-cGAMP 10 ug/mL): 0.919 ± 0.04 | IRF reporter ([2]; agonist: LPS 0.1 ug/mL): 1.3 ± 0.24 | IRF reporter ([2]; agonist: MPLA […]): 1.08 ± 0.12 | viability score [3]: 1.01 (active)

N#Cc1c(N=Cc2ccc(Cl)cc2)sc2c1CCCC2
NF-kB reporter [1, 4]: 0.912 ± 0.16 | NF-kB reporter ([1]; agonist: LPS 0.1 ug/mL): 1.01 ± 0.21 | NF-kB reporter ([1]; agonist: MPLA […]): 0.89 ± 0.068 | IRF reporter ([2]; agonist: 3'3'-cGAMP 10 ug/mL): 0.915 ± 0.031 | IRF reporter ([2]; agonist: LPS 0.1 ug/mL): 1.17 ± 0.21 | IRF reporter ([2]; agonist: MPLA […]): 1.21 ± 0.12 | viability score [3]: 1 (active)

CCOC(=O)C1=C(C)NC(C)=C(C(=O)OCC)C1c1ccc(Cl)cc1
NF-kB reporter [1, 4]: 0.3 ± 0.023 | NF-kB reporter ([1]; agonist: LPS 0.1 ug/mL): 0.27 ± 0.019 | NF-kB reporter ([1]; agonist: MPLA […]): 0.748 ± 0.026 | IRF reporter ([2]; agonist: 3'3'-cGAMP 10 ug/mL): 0.743 ± 0.061 | IRF reporter ([2]; agonist: LPS 0.1 ug/mL): 0.636 ± 0.084 | IRF reporter ([2]; agonist: MPLA […]): 1.67 ± 0.2 | viability score [3]: 0.187 (inactive)

COC(c1ccccc1)(c1ccccc1)C(Oc1nc(C)cc(C)n1)C(=O)O (centres undefined) [Prestw-1497]
NF-kB reporter [1, 4]: 0.986 ± 0.077 | NF-kB reporter ([1]; agonist: LPS 0.1 ug/mL): 0.945 ± 0.07 | NF-kB reporter ([1]; agonist: MPLA […]): 0.936 ± 0.091 | IRF reporter ([2]; agonist: 3'3'-cGAMP 10 ug/mL): 1.09 ± 0.052 | IRF reporter ([2]; agonist: LPS 0.1 ug/mL): 1.31 ± 0.18 | IRF reporter ([2]; agonist: MPLA […]): 1.44 ± 0.32 | viability score [3]: 1.05 (active)

CC1CC(=CC=CN(C)C)C(=O)C(=CC=CN(C)C)C1 (centres undefined)
NF-kB reporter [1, 4]: 1.04 ± 0.17 | NF-kB reporter ([1]; agonist: LPS 0.1 ug/mL): 1 ± 0.085 | NF-kB reporter ([1]; agonist: MPLA […]): 0.917 ± 0.099 | IRF reporter ([2]; agonist: 3'3'-cGAMP 10 ug/mL): 0.888 ± 0.043 | IRF reporter ([2]; agonist: LPS 0.1 ug/mL): 1.22 ± 0.23 | IRF reporter ([2]; agonist: MPLA […]): 1.32 ± 0.28 | viability score [3]: 1 (active)
